Source: PubChem BioAssay (NCATS)
“And” between values parts separate entries of the source, which are not always exact repeats. Identical values can stand only once. Inconclusive results are not listed. Some compounds were tested as several samples or in several runs, with calls that do not always agree. The source made the active and inactive calls. Unless noted, the call rests on the fitted dose curve; in most records, active means well fitted curve in the direction sought with a large enough effect; inconclusive means small, poorly fitted or top-dose-only effect, or another doubt; inactive means no such curve, though single readings can be large; an effect the other way counts as inactive or inconclusive.

Key:
[1] = qHTS profiling for inhibitors of Plasmodium falciparum (3D7) proliferation (AID 743322);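 further: infected erythrocytes exposed to compound for 72 h before lysis; 100% = DMSO vehicle wells and 0% = 0.29 µM artemisinin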; details: P. falciparum 3D7 proliferation; at 28.7 µM (top of the series)
Outline: (§1)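 Parasite DNA was quantified by SYBR Green I fluorescence (ex 485, em 535 nm) after overnight lysis in saponin/Triton buffer at room temperature. Cultures at 0.3% parasitemia and 2.5% hematocrit were first exposed to compound for 72 h at 37 C; signals were normalised to artemisinin (0.29 uM) and vehicle wells.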

[2] = qHTS profiling for inhibitors of Plasmodium falciparum (DD2) proliferation (AID 743323; call rule not given here); details: lower = more inhibition; at 28.7 µM (top of the series)
Outline: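 P. falciparum Dd2-infected erythrocytes (0.3% parasitemia, 2.5% hematocrit) exposed 72 h at 37 C, 5% CO2. Lysis with SYBR Green, overnight at room temperature, fluorescence 485/535 nm; normalized to 0.29 uM artemisinin and DMSO.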

[3] = qHTS profiling of the MIPE4 collection as inhibitors of Plasmodium falciparum (3D7) proliferation (AID 743344; call rule not given here;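 further: scaled between DMSO vehicle wells and 0.29 µM artemisinin as full inhibition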); details: P. falciparum 3D7 in erythrocytes, SYBR Green DNA fluorescence, 72 h; at 28.5 µM (top of the series) unless noted
Outline: as §1

[4] = qHTS profiling of the MIPE4 collection as inhibitors of Plasmodium falciparum (DD2) proliferation (AID 743345; call rule not given here); details: P. falciparum Dd2 in erythrocytes, SYBR Green DNA, 72 h; at 28.5 µM (top of the series) unless noted
Outline: as §1

[5] = qHTS profiling of the MIPE4 collection as inhibitors of Plasmodium falciparum (DD2) proliferation (Rep 2) (AID 743346; call rule not given here); details: P. falciparum Dd2 in erythrocytes, SYBR Green DNA, 72 h; at 28.5 µM (top of the series) unless noted
Outline: as §1

[6] = qHTS profiling of the MIPE4 collection as inhibitors of Plasmodium falciparum (HB3) proliferation (AID 743347; call rule not given here;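 further: plate controls were DMSO vehicle wells for no effect and artemisinin wells for full effect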); details: P. falciparum HB3 in erythrocytes, SYBR Green DNA, 72 h; at 28.5 µM (top of the series) unless noted
Outline: as §1

[7] = High-throughput drug toxicity screening in the BPDCN cell line Gen2.2 (AID 1224824; call rule not given here;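 further: cells exposed to compounds for 48 h before reading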); details: Gen2.2 BPDCN cells; at 45.8 µM (top of the series) unless noted
Outline: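 CellTiter-Glo luminescence after 48 h compound exposure of Gen2.2 cells; percent activity set with DMSO as 100% and bortezomib (9.2 uM final) as 0%. Cells seeded at 500 per well, RPMI + 10% FBS, 37 °C.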

[8] = High-throughput drug toxicity screening in the BPDCN cell line Cal-1 (AID 1224825; call rule not given here); details: Cal-1 BPDCN cell viability, qHTS; at 45.8 µM (top of the series) unless noted
Outline: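 CellTiter-Glo luminescence after 48 h compound exposure; percent activity scaled with DMSO as 100% and bortezomib (9.2 uM final) as 0%. Cal-1 cells seeded at 500/well in RPMI, 10% FBS, no phenol red.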

[9] = qHTS assay for measurement of the activity of small molecule inhibitors on Zika virus induced Caspase-3 activity in human iPSC derived neural progenitor cells (hNPCs) (AID 1224857); further: nearly all actives have a fitted effect of over 65% in size; further: potency means the concentration at half of the fitted maximal effect
Outline: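 Caspase-3/7 induction by a 6-hour ZIKV infection was quantified with a luminescent Caspase-Glo 3/7 reagent incubated 30 minutes at room temperature. Compounds were preincubated with hNPCs for 1 hour; inhibition was calculated against uninfected and infected control wells.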

[10] = qHTS assay for measurement of the activity of small molecule inhibitors on Zika virus induced Caspase-3 activity in human astrocytoma cells (AID 1224859);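 further: plate controls were ZIKV-infected untreated cells for no effect and uninfected cells for full effect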
Outline: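 In SNB-19 cells plated at 250 cells/well and grown 16-20 h, compounds were applied 1 h before ZIKV (2 FFU/cell). Six hours later caspase-3/7 luminescence was recorded.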

[11] = qHTS Screen of the MIPE 4.0 Collection Against Ewings Sarcoma (RDES) (AID 1259252); further: nearly all actives have a fitted effect of over 35% in size; further: potency means the concentration at half of the fitted maximal effect
Outline: (§2)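 Dose series incubated 48 h with cells in RPMI plus 5% FBS, glutamine and penicillin/streptomycin; cell viability then quantified via CellTiter-Glo.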

[12] = qHTS Screen of the MIPE 4.0 Collection Against Ewings Sarcoma (TC71) (AID 1259253); further: nearly all actives have a fitted effect of over 40% in size; further: potency means the concentration at half of the fitted maximal effect
Outline: as §2

[13] = qHTS Screen of the MIPE 4.0 Collection Against Ewings Sarcoma (EW8) (AID 1259255); further: nearly all actives have a fitted effect of over 35% in size; further: potency means the concentration at half of the fitted maximal effect;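 on viability: 100% = DMSO-treated cells and 0% = medium-only wells without cells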
Outline: as §2

[14] = qHTS Screen of the MIPE 4.0 Collection Against Ewings Sarcoma (TC32) (AID 1259256); further: nearly all actives have a fitted effect of over 45% in size; further: potency means the concentration at half of the fitted maximal effect
Outline: as §2

[15] = Identifying Small Molecule Inhibitors of Pancreatic Cancer Stem Cells (SN12C, Adherent) (AID 1259358);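 further: potency means the concentration at half of the fitted maximal effect; cell survival measured after 48 h of compound exposure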
Outline: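 Endpoint: ATP-based luminescence, 48 h drug exposure. Bortezomib at 9.2 uM final as full-kill control; DMSO vehicle as negative control; activity normalized between vehicle and cell-free wells.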

[16] = qHTS profiling for inhibitors of Plasmodium falciparum (HB3) proliferation (AID 743324); details: Plasmodium falciparum HB3 blood-stage proliferation; at 28.7 µM (top of the series);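 further: 100% = DMSO vehicle wells and 0% = artemisinin-treated control wells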
Outline: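 SYBR Green fluorescence (485 ex/535 em) of lysed cultures, incubated overnight at room temperature in the dark, quantifies parasite DNA. Infected erythrocytes at 0.3% parasitemia and 2.5% hematocrit were exposed 72 h; values normalized to DMSO and 0.29 uM artemisinin controls.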

[17] = qHTS assay to identify small molecule inhibitors of chordoma cells - UCH-2 (AID 1259356); further: on the % scale 0 is the no-effect control and ±100 the full control effect
[18] = qHTS assay to identify small molecule inhibitors of chordoma cells - UCH-1 (AID 1259355); further: on the % scale 0 is the no-effect control and ±100 the full control effect; nearly all actives have a fitted effect of over 55% in size
Outline: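 Screening used approved and investigational drugs in 15-point titration against 800 seeded cells per well. A fixed combination of auranofin with camptothecin, doxorubicin, rubitecan and topotecan followed compound addition, and growth was scored by CellTiter-Glo after 48hr.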

SMILES | remaining parasite growth % (stronger effect = lower value) [1] | activity, percent of control [2] | parasite growth, % of DMSO control [3] [%] | parasite growth remaining, % of DMSO control (lower = more inhibition) [4] [%] | parasite growth, % of control (lower = inhibition) [5] [%] | growth, % of control [6] [%] | cell viability, % of control (lower = more cytotoxic) [7] [%] | viability (% of control) [8] [%] | Potency [9] | Potency [10] | Potency [11] | Potency [12] | Potency [13] | Potency [14] | Potency [15] | remaining proliferation (% of control), lower = more inhibition [16] [%] | Potency [17] | Potency [18]
NC1(c2ccc(-c3nc4ccn5c(=O)[nH]nc5c4cc3-c3ccccc3)cc2)CCC1 | 36.9% and -1.39% | 14.1% and -0.386% | 5.65 | 17.9 | 7.57 | 8.07 | 7.66 | 4.61 | inactive | inactive | 23.5 µM (active) | 20.9 µM (active) | 4.69 µM (active) | 13.2 µM (active) | 26.4 µM (active) |  |  | 
COCCCOc1cc(C[C@@H](C[C@H](N)[C@@H](O)C[C@H](C(=O)NCC(C)(C)C(N)=O)C(C)C)C(C)C)ccc1OC |  |  |  |  | 50.1 | 86.2 | 148 | 113 | inactive | inactive | inactive | inactive | inactive | inactive |  |  |  | 
CC1=CC(=O)c2ccccc2C1=O | 0.179% | 0.841% | 40.3 | 48 | 10.3 | 23.6 | 2.97 | 1.39 | inactive | inactive | 18.7 µM (active) | 26.4 µM (active) |  | 26.4 µM (active) |  | 4.17 | inactive | 
CC(=O)[C@H]1CC[C@H]2[C@@H]3CCC4=CC(=O)CC[C@]4(C)[C@H]3CC[C@]12C |  |  |  |  |  |  | 83 | 79.9 | inactive | inactive | 3.32 µM (active) |  | 9.35 µM (active) | 3.72 µM (active) |  |  |  | 
CC(=O)CC(c1ccccc1)c1c(O)c2ccccc2oc1=O (stereo not given) |  |  |  |  |  |  | 66.7 | 60.3 | inactive and 23.5 µM (active) | inactive | inactive |  | inactive | inactive |  |  | inactive | inactive
COc1ccc2c(c1)c(CC(=O)OCC(=O)O)c(C)n2C(=O)c1ccc(Cl)cc1 |  |  | 78.3 |  | 68.6 |  | 144 | 119 | inactive | inactive | inactive | inactive | inactive | inactive |  |  |  | 
Cc1ccc(S(=O)(=O)N[C@@H](Cc2ccccc2)C(=O)CCl)cc1 |  |  | 90.3 | 91.3 | 79.2 | 84.3 | 4.27 | 3.45 | inactive | inactive | 26.4 µM (active) | 18.7 µM (active) | 16.6 µM (active) | 14.8 µM (active) |  |  |  | 
COc1cc2nc(N3CCCN(C)CC3)nc(NC3CCN(Cc4ccccc4)CC3)c2cc1OC | 0.848% | 0.575% |  |  | 7.33 | 8.7 | 9.38 | 4.13 | inactive | inactive | 8.33 µM (active) | 10.5 µM (active) | 7.43 µM (active) | 5.26 µM (active) |  |  |  | 
CCc1cc(C(N)=S)ccn1 |  |  |  | 10.5 | 6.58 |  | 139 | 95.1 | inactive | inactive | inactive | 20.9 µM (active) | inactive |  |  |  | inactive | inactive
CCN1CCCC1CNC(=O)c1cc(S(N)(=O)=O)ccc1OC (stereo not given) |  |  | 101 | 90.1 | 41.9 | 70.9 | 128 | 82.8 | inactive | inactive | inactive | 16.6 µM (active) | inactive |  |  |  |  | 
O=C(NCC1CN(c2ccc(N3CCOCC3=O)cc2)C(=O)O1)c1ccc(Cl)s1 (stereo not given) |  |  | 74.4 | 94.4 | 80.7 |  | 29.6 | 48.9 | inactive | inactive | inactive | inactive | inactive | inactive |  |  |  | 
CNC1CCCN(c2c(F)cc3c(=O)c(C(=O)O)cn(C4CC4)c3c2OC)C1 (stereo not given) |  |  | 20.4 | 11.8 | 8.93 |  | 106 | 32.3 | inactive | inactive | 14.8 µM (active) | 18.7 µM (active) |  | 20.9 µM (active) |  |  | inactive | inactive
O=C(O)c1ccc(-n2nc(-c3ccccc3O)nc2-c2ccccc2O)cc1 |  |  | 50.5 | 107 | 34.2 | 94.6 | 142 | 25.8 | inactive | inactive | 20.9 µM (active) | 14.8 µM (active) | 20.9 µM (active) |  |  |  |  | 
Clc1ccccc1CN1CCc2sccc2C1 |  |  |  |  |  |  | 91.7 | 45.9 | inactive | inactive | inactive |  | inactive | inactive |  |  |  | 
CCCCCCNC(=O)n1cc(F)c(=O)[nH]c1=O |  |  | 59 |  | 30.5 |  | 106 | 33.8 | inactive | inactive | 13.2 µM (active) | 8.33 µM (active) |  | 18.7 µM (active) |  |  | inactive | inactive
Cc1oc(=O)oc1CN1CCN(c2cc3c(cc2F)c(=O)c(C(=O)O)c2n3C(C)S2)CC1 (stereo not given) |  |  |  |  | 9.67 |  | 162 | 103 | inactive | inactive | inactive | inactive | inactive |  |  |  | inactive | 
O=c1oc2c(O)c(O)cc3c(=O)oc4c(O)c(O)cc1c4c23 |  |  | 4.91 | 7.22 | 5.89 | 6.72 | 225 | 131 | inactive | inactive | inactive |  | inactive | inactive |  |  | inactive | inactive
OCc1ccc(-c2nn(Cc3ccccc3)c3ccccc23)o1 |  |  | 74.2 | 85 | 73.7 |  | 199 | 104 | inactive | inactive | 2.64 µM (active) |  | 1.18 µM (active) |  |  |  |  | 
O=C(O)CSCC(=O)NC1CCSC1=O (stereo not given) |  |  |  | 139 | 124 |  | 118 | 112 | inactive | inactive | inactive |  | inactive | inactive |  |  |  | 
CC[C@H](C)C(=O)O[C@H]1C[C@@H](C)C=C2C=C[C@H](C)[C@H](CC[C@@H]3C[C@@H](O)CC(=O)O3)[C@H]21 |  |  | 73.9 | 103 | 83.7 |  | 8.11 | 84.4 | inactive | inactive | 18.7 µM (active) |  |  | 7.43 µM (active) |  |  | inactive | 
O[C@@H](CNC[C@H](O)[C@H]1CCc2cc(F)ccc2O1)[C@@H]1CCc2cc(F)ccc2O1 |  |  | 6.58 | 8.23 | 19.2 | 8.28 | 4.81 | 2.75 | inactive | inactive | 23.5 µM (active) |  | 20.9 µM (active) | 23.5 µM (active) |  |  |  | 
CN(C)CCc1c[nH]c2ccc(CS(=O)(=O)N3CCCC3)cc12 |  |  |  | 92.8 | 86.7 | 70.4 | 25 | 93.3 | inactive | inactive | inactive |  | inactive | inactive |  |  | inactive | inactive
CCOC(=O)c1ccc(OC(=O)CCCCCN=C(N)N)cc1 |  |  |  | 89.5 | 118 | 80.6 | 186 | 106 | inactive | inactive | inactive |  | inactive | inactive |  |  | inactive | 
Nc1nc(N)c2nc(CNc3ccc(C(=O)NC(CCC(=O)O)C(=O)O)cc3)cnc2n1 (stereo not given) |  |  | 25 | 7.65 | 21 | 23.4 | 23.1 | 9.27 | inactive | inactive | 0.0166 µM (active) |  |  | 0.0332 µM (active) |  |  |  | inactive
N[C@@H](Cc1ccc(O)c(O)c1)C(=O)O |  |  |  | 114 | 64.9 | 84 | 94.2 | 93.8 | inactive | inactive | inactive |  | inactive | inactive |  |  | inactive | 
